Assay: probe aNog binding to arrayed compounds – biochemical, biotinylated probe, 635/667 nm fluorescence, primary screen (AID 1115);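 further: probe is biotinylated aNog protein used at 0.15 µg/mL for 1 h at 4 C; z-score combines 667 nm fluorescence of each spot with its signal to noise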
Conditions: small-molecule microarray, higher = more signal
Compound `CC(C)(C)OC(=O)CC[C@]1(C(=O)NCCN2CCOCC2)N=C(c2ccc(OCCCO)cc2)O[C@H]1c1ccccc1` has a composite z-score of 0.593.
For `C=CC[C@@]12N=C(c3ccc(OCCCO)cc3)O[C@@H]1c1ccccc1N(CCS(=O)(=O)c1ccccc1)C2=O`, the composite z-score was -0.0569.
`CCOC(=O)C[C@H]1[C@H](OC(=O)c2ccccc2-c2ccccc2)[C@@H](NC(=O)CC(C)C)c2cc(OCCCO)ccc2N1C(=O)c1ccc2ccccc2n1` gave a composite z-score of -0.134.
With `COc1ccc(C(O)C2C=CC3C(=O)N(c4ccccc4)C(=O)C3N2Nc2ccccc2)cc1OCc1ccccc1` (stereo not given) the composite z-score was 1.26.
In the case of `NCCCCCNC(=O)[C@@H]1C[C@@H]2C(=O)N[C@@H](CCCCN)C(=O)N2[C@@H]1c1cccc(OCCO)c1`, the composite z-score is reported as 0.628.
Work on `CCCCC(CC)C(O)C1C=CC2C(=O)N(c3ccccc3)C(=O)C2N1Nc1ccc([N+](=O)[O-])cc1` (stereo not given) yielded a composite z-score of -0.623.
For `CC(C)(C)OC(=O)CC[C@]1(C(=O)O)N=C(c2ccc(OCCCO)cc2)O[C@H]1c1ccccc1CN=[N+]=[N-]`, the composite z-score was 0.718.
In the case of `C=C(/C(=C/C[C@@H](OC(=O)c1ccncc1)c1ccccc1OCCO)c1cc(C(=O)OC)ccc1OC)C(C)C`, the composite z-score is reported as -0.025.
Work on `O=C1O[C@@H](c2ccccc2)[C@@H](c2ccccc2)N2[C@@H](c3ccccc3OCCO)[C@]3(C(=O)Nc4ccccc43)[C@@H](C(=O)NC[C@H](O)c3ccccc3)[C@H]12` yielded a composite z-score of -0.0161.
`COCCOC(=O)N1C(=O)[C@@]2(c3cc(C#CC4(O)CCCCCC4)ccc31)[C@H](c1ccccc1OCCO)N1[C@H](c3ccccc3)[C@H](c3ccccc3)OC(=O)[C@H]1[C@@H]2C(N)=O` gave a composite z-score of 0.347.
For `O=c1cccc(-c2cccc(Cl)c2)o1`, the composite z-score was -0.229.
With `COCCOC(=O)N1C(=O)[C@@]2(c3cc(C#CC4=CCCCC4)ccc31)[C@H](C(=O)N1CCN(c3ncccn3)CC1)[C@H]1C(=O)O[C@H](c3ccccc3)[C@H](c3ccccc3)N1[C@@H]2c1ccc(O)cc1` the composite z-score was 0.0234.
`COCC(=C=CC[C@H](O)c1ccc(OCCO)cc1)C[C@H](O)COCc1ccccc1` gave a composite z-score of -0.302.
Compound `C=C[C@@H](COC(C)=O)NS(=O)(=O)c1ccc(Br)cc1` has a composite z-score of -0.538.
`O=C1C2C=CC(C(O)c3cc(C(F)(F)F)cc(C(F)(F)F)c3)N(Nc3ccc([N+](=O)[O-])cc3)C2C(=O)N1c1ccccc1` (stereo not given) gave a composite z-score of 0.605.
For `CC(=O)NCCCC[C@@H]1NC(=O)[C@@H]2C[C@H](C(=O)O)[C@H](c3ccc(O)cc3)N2C1=O`, the composite z-score was -0.33.
`COCCOC(=O)N1C(=O)[C@@]2(c3cc(C#CC4=CCCCC4)ccc31)[C@H](c1ccc(O)cc1)N1[C@H](c3ccccc3)[C@H](c3ccccc3)OC(=O)[C@H]1[C@@H]2C(=O)Nc1nc2ccccc2s1` gave a composite z-score of -0.482.
`CC(C)CNC(=O)[C@@H]1c2ccccc2C(=O)N(Cc2cc(F)cc(C(F)(F)F)c2)[C@H]1c1ccc(CO)cc1` showed a composite z-score of -0.579.
`C=C(C(=O)CC[C@H](OC(C)=O)c1cccc(OCCO)c1)C(C)C` gave a composite z-score of -0.107.
`O=C1O[C@@H](c2ccccc2)[C@@H](c2ccccc2)N2[C@@H](c3ccc(O)cc3)[C@]3(C(=O)Nc4ccc(C#CCCO)cc43)[C@@H](C(=O)NC[C@H](O)c3ccccc3)[C@H]12` gave a composite z-score of 1.4.
Compound `CCCN1C(=O)[C@]2(Cc3ccccc3)N=C(c3ccc(OCCCO)cc3)O[C@@H]2c2ccccc21` has a composite z-score of -0.646.
`C[C@H]1C2=C3C(CC[C@H]4C(OCc5ccc(F)cc5C(F)(F)F)OC[C@](C)([C@@H]34)N(C(=O)OC(C)(C)C)C2)C2COC(=O)OCC21` (stereo not given in full) gave a composite z-score of -0.701.
In the case of `O=C1c2ccccc2[C@](Cc2ccccc2I)(C(=O)NCCN2CCOCC2)[C@H](c2ccc(CO)cc2)N1Cc1ccccc1`, the composite z-score is reported as 0.482.
For `COC(=O)[C@@]1(Cc2ccc(OC)cc2)[C@H]2c3cc(C(=O)N(C)C)n(Cc4nc5ccccc5[nH]4)c3C[C@H]2CN1C(=O)c1ccccc1`, the composite z-score was 1.81.
`C[C@]1(C(=O)NC2CC2)c2ccccc2C(=O)N(Cc2ccc(OC(F)(F)F)cc2)[C@H]1c1ccc(CO)cc1` gave a composite z-score of 0.625.
Compound `CN(C)CCCNC(=O)[C@@H]1c2ccccc2C(=O)N(CC23CC4CC(CC(C4)C2)C3)[C@H]1c1ccc(CO)cc1` has a composite z-score of -0.403.
In the case of `CC1CC/C=C\[C@H]2OC34C=CCN(C(C)C)C(=O)[C@H]3N(CCCCCO)C(=O)[C@@H]4C2C(=O)O1` (stereo not given in full), the composite z-score is reported as 0.179.
`C=CCOC(=O)[C@H]1[C@@H]2C(=O)O[C@@H](c3ccccc3)[C@@H](c3ccccc3)N2[C@@H](c2ccc(OCCOC(=O)[C@H]3C[C@H]4C(=O)N[C@@H](Cc5ccccc5)C(=O)N4[C@H]3c3cccc(OCCO)c3)cc2)[C@]12C(=O)Nc1ccc(I)cc12` showed a composite z-score of -0.175.
`CC(C)CN1C(=O)[C@@]2(c3ccc([N+](=O)[O-])cc3)CC(=O)N(CC34CC5CC(CC(C5)C3)C4)[C@@H]2c2ccc(CO)cc21` gave a composite z-score of 0.884.
`C=C(CCCC)/C(=C/C[C@@H](OC(C)=O)c1ccc(CO)o1)c1cc(C(=O)OC)ccc1OC` showed a composite z-score of 0.141.
Work on `COC(=O)C1(Cc2ccccc2)C=C2C(=C(C(C)C)C(=O)C2C)CN1` (stereo not given) yielded a composite z-score of 0.593.
Compound `COc1ccc([Si](C)(C)[C@@H]2[C@@H](CCO)O[C@]3(C(=O)N(Cc4cccc(N5C(=O)c6cccc7cccc5c67)c4)c4ccccc43)[C@H]2C)cc1` has a composite z-score of 0.0601.
`C=CCC(OC(C)=O)[C@@H]1[C@@H](N(Cc2cc3ccccc3o2)C(=O)Cc2ccc(F)cc2)c2cc(OCCCO)ccc2N1C(=O)c1ccc2ccccc2n1` (stereo not given in full) showed a composite z-score of 0.14.
With `C=CCOC(=O)[C@@H]1[C@H]2C(=O)O[C@H](c3ccccc3)[C@H](c3ccccc3)N2[C@H](c2ccc(OCCOC(=O)[C@H]3C[C@H]4C(=O)N[C@@H](CCCC[N+](C)(C)C)C(=O)N4[C@H]3c3ccc(O)cc3)cc2)[C@@]12C(=O)Nc1ccc(I)cc12` the composite z-score was -0.0927.
For `[N-]=[N+]=Nc1ccccc1[C@@H]1OC(c2ccc(OCCCO)cc2)=N[C@]1(CCS(=O)(=O)c1ccccc1)C(=O)NCCN1CCOCC1`, the composite z-score was 0.675.
